We go through 67 compounds from ChEMBL document CHEMBL3988442, “University of Dundee, Small-Polar-MMV Screening Library” (2021).

Among all 48,000 compounds or so, about 13,000 (27%) showed an effect of 50% or more. This is one part of the list.

In the assay the test system is Wolbachia pipientis. The assay can be described thus: Anti-Wolbachia Cell-Based Screen. As to conditions: 5 µM. The format is functional. Details: scale not given: in the data most compounds retested in dose-response had high values.
As to `O=C(Nc1ccccc1-c1cccs1)N1CCOCC1`, the “Percent Effect” value is -11.7%. As for `O=C(Cn1c(=O)n(Cc2ccco2)c2ncccc21)Nc1ccccn1`, the figure is -4.791%. Next, `COc1ccc(CNC(=O)NCc2c(C)cc(C)[nH]c2=O)cc1`: -8.384%; `COC(=O)CN(C(=O)c1ccc(Cl)cn1)c1cccc(F)c1`: -0.7063%. `CCCc1nc(CN2CCOC(Cn3cncn3)C2)no1` (configuration not stated): the “Percent Effect” value is 3.436%. As to `CCS(=O)(=O)N1CCCC(c2nccn2Cc2ccccn2)C1` (configuration not stated), the “Percent Effect” value is listed as -4.348%. As for `COCc1noc(-c2ccc(N(C)Cc3nccs3)nc2)n1`, the figure is 22.14%; as for `CCn1c(CC2CCN(C(=O)C3CNCCO3)CC2)nn(C)c1=O` (configuration not stated), -6.283%. Next, `Cc1cc(N2CCOCC2)ccc1NC(C)c1nc(C(C)C)no1` (configuration not stated): 89%. As for `CN1CCCC(c2nccnc2-c2cccc(Cl)c2)C1` (configuration not stated), the figure is 117.7%; as for `O=C(c1ccc2c(c1)[nH]c(=O)n2[C@H]1CC[C@H](O)CC1)N1CCOCC1`, 1.877%; as for `COCCN1CC[C@@H]2O[C@@H](COCC(=O)N3CCCC3)CC[C@@H]21.O=C(O)C(F)(F)F`, -7.716%.

With `CCC1CN(CCCNS(C)(=O)=O)c2ccccc2O1` (configuration not stated), the “Percent Effect” value is -7.766%. Turning to `O=c1n(CCNc2cccc3ccccc23)nc2ccccn12`, the “Percent Effect” value was found to be 88.07%. Next, `CC(C)CC(N)C1=N/C(=C2\N=CN=N2)NO1` (configuration not stated): -1.816%.

For the compound `CCc1nc(CN(C)C2CCN(CCCOc3ccccc3)C2)no1` (configuration not stated), the “Percent Effect” value was found to be 76.47%.

Take `O=C(CN1C[C@H]2CC[C@@H]1CN(Cc1ccccn1)C2)Nc1ccccc1`: the “Percent Effect” value amounted to 0.8626%. Next, `CNC(=O)c1sccc1S(=O)(=O)Nc1ccc(C)cc1`: 10.06%; `Cc1ccc(C(=O)NC2CCCN(c3ncccn3)C2)cn1` (configuration not stated): 6.467%. Turning to `CC(C)(C)C(=O)NCCC(=O)N1CCC(Nc2cccnn2)CC1`, the “Percent Effect” value was 101.9%. As for `COCCOc1ccc(CNc2nc3ccccc3o2)cn1`, the figure is 106.2%. As for `CN(C)C(=O)Cc1ccccc1NCc1nc(Cc2ccccc2)no1`, the figure is 16.45%; as for `COc1ccccc1C(=O)N1CCC(O)(c2cccc(C)c2C)CC1`, 6.429%. As for `O=C(c1cnccn1)N1CC[C@H]2[C@@H]1CCC(=O)N2c1cccnc1`, the figure is -6.797%; as for `CCCn1nccc1C(=O)N1CCCN(CCCc2ccccc2)CC1`, -7.679%; as for `Cc1ccnc(C2CN(Cc3cnn(-c4ccccc4C(=O)O)c3)C2)n1`, 148.5%. For the compound `CC(C)c1nc(C(=O)N2CCOCC2CC(=O)c2ccco2)cs1` (configuration not stated), the “Percent Effect” value was determined as 84.12%. `O=C(C1CCOC1)N1CCC2(CC1)CN(c1ncccn1)CCO2.O=C(O)C(F)(F)F` (configuration not stated): the “Percent Effect” value is on record as -29.34%.

In the case of `Cc1nn(C)c(C)c1S(=O)(=O)N(CC(N)=O)CC(C)C`, the “Percent Effect” value is reported as 0.7063%. Next, `COCCc1noc(C2CCN(C(=O)Nc3cccs3)CC2)n1`: -7.09%; `O=C1C[C@@H]2CCN(Cc3ccccc3)C[C@@H]2CCN1C1CCCCC1`: -3.832%; `Cc1nn(C)c(C)c1CC(=O)N1CCCC(n2ccnc2C)C1` (configuration not stated): 103.8%. As for `O=C(CCc1ccccc1)N1CCCCC1Cn1cccn1` (configuration not stated), the figure is 99.73%; as for `Cc1cnc(CNC(=O)N(Cc2ccccc2)CC(C)(C)O)s1`, -9.272%. Next, `Cc1nc(N2CCOc3ccc(CO)cc3C2)c2c(C)noc2n1`: -4.645%; `CC(C)=CCNC1CCCN(c2ccc(C)nn2)C1` (configuration not stated): -19.9%; `CCOc1ccccc1N1CCN(CC2(O)CCCNC2)CC1` (configuration not stated): -13.46%. With `COC[C@]1(O)CCN(Cc2c[nH]c(CC3CCCC3)n2)CC1(C)C`, the “Percent Effect” value is reported as 12.99%. Take `COc1cccc(OCC2CCCN(C(=O)c3cnn(C)c3)C2)c1` (configuration not stated): the “Percent Effect” value stood at -49.1%. Next, `Cc1cnn(C2CCCN(C(=O)c3ccc(C(N)=O)cn3)C2)c1` (configuration not stated): 85.91%; `Fc1cc(F)cc(CN2CCC(c3cc4ncccc4cn3)CC2)c1`: 115.3%; `CCN(C)CC1CCN(C(=O)Nc2ccc(-c3cc[nH]n3)cc2)C1` (configuration not stated): 2.001%. Take `Cc1ccc([C@@H]2CN(C(=O)c3csc(C)n3)C[C@H]2NC(=O)C2CC2)cc1`: the “Percent Effect” value is recorded as -2.75%. Next, `CC(=O)N1CCN(Cc2csc(-c3cnn(C)c3)n2)CC1`: -2.698%; `Cc1cc(S(=O)(=O)Nc2cccc(OC(F)F)c2)sc1C(=O)O`: -5.292%; `CCN(Cc1noc(C(C)C)n1)Cc1ccc(C#N)cc1F`: 13.78%. Next, `Cc1ccc([C@]2(O)CC[C@H]3CN(Cc4ccc(Cl)cc4Cl)C[C@H]32)nc1`: 121.2%. Regarding `CCc1cc(CNC(=O)NCC(c2ccco2)N2CCCC2)[nH]n1` (configuration not stated), the “Percent Effect” value is -1.193%. As for `Cc1cc2c(c(-c3cncc(C(=O)N4CCCC4)n3)c1)OC(CN)C2` (configuration not stated), the figure is 3.308%; as for `CC(=O)c1c(F)cccc1NC1CCN(C(=O)CC(C)C)CC1`, -2.175%; as for `N#Cc1cccc(N2CCCC3(C2)CN(c2ncc(F)cn2)CCO3)n1.O=C(O)C(F)(F)F` (configuration not stated), -18.06%.

For `CC(C)c1cc(C(F)(F)F)n2nc(CCC(=O)O)nc2n1`, the “Percent Effect” value is -4.305%. Take `COc1cc(S(=O)(=O)N2CCCc3ccccc32)cc(C(=O)O)c1OC`: the “Percent Effect” value is recorded as 4.14%. Consider `CC(C)Nc1ccc2nc(C3CCN(C(C)C)CC3)nn2c1.O=C(O)C(F)(F)F`, for which the “Percent Effect” value is 7.625%. Next, `COc1ccc(N2CCN(C[C@@H](C)CO)CC2=O)cc1`: -31.81%; `Cc1ccc(N2CCCc3sc(C(=O)NCCC#N)nc32)nn1.O=C(O)C(F)(F)F`: -4.317%.

Regarding `CCn1c(C)cc(C(=O)NCc2ccc(CS(C)(=O)=O)cc2)c1C`, the “Percent Effect” value was 4.177%. For `COCC1CC2(CCN(Cc3cnn(C)c3)CC2)CN1C(C)C.O=C(O)C(F)(F)F.O=C(O)C(F)(F)F` (configuration not stated), the “Percent Effect” value is -6.847%.

For the compound `O=C1CC(C(=O)NCc2ccccc2Oc2ccccc2F)CCN1` (configuration not stated), the “Percent Effect” value was 91.68%. For `O=c1c2c(ncn1CCCO)nc1n2CCC1`, the “Percent Effect” value is -24.45%. Next, `O=C(CNC(=O)N1CCc2c([nH]c3ccc(Cl)cc23)C1)N1CCOCC1`: 10.93%. Consider `COc1ccccc1-c1nnc([C@H]2CCN(C(=O)C3CC3)C2)o1`, for which the “Percent Effect” value is -2.817%. Turning to `c1csc(-c2nnc(CSCCN3CCOCC3)o2)c1`, the “Percent Effect” value is 0.2217%.

Regarding `O=C(Nc1cccc(C(F)(F)F)c1)C1CC(=O)N(Cc2ccccn2)C1` (configuration not stated), the “Percent Effect” value was 6.876%. Next, `Cn1ncc2c(=O)[nH]c(CN3CCCC3Cc3ccc(F)cc3)nc21` (configuration not stated): 116%. For `N#Cc1ccccc1CN1CCCC(c2nccn2CC2CC2)C1` (configuration not stated), the “Percent Effect” value is reported as 7.864%. Next, `Cc1ccc(OCC(=O)NC2CCN(S(C)(=O)=O)CC2)cc1`: 137.9%.
